Test results taken from PubChem BioAssay (NCATS).
Inconclusive results are not listed. The source made the active and inactive calls. Calls follow the shape of the dose curve; as a rule, active = well fitted inhibition curve with a large enough effect; inconclusive = small, poorly fitted or top-dose-only effect; inactive = flat fitted curve, though single readings scatter.

Experiments:
Assay in all cases: qHTS profiling for inhibitors of Plasmodium falciparum proliferation (AID 504749); also: nearly all actives have a fitted effect of over 60% in size
[1] = tested on: CP247; conditions: P. falciparum in erythrocytes, SYBR Green DNA, 72 h; series mostly up to 28.7 µM
Outline: (§1)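 SYBR Green fluorescence (ex 485 nm, em 535 nm) reports parasite DNA after 72 h compound exposure of infected red cells at 0.3% parasitemia, 2.5% hematocrit; signal normalized to 0.29 uM artemisinin and vehicle wells.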

[2] = tested on: CP250; conditions: P. falciparum in erythrocytes, SYBR Green DNA, 72 h; series mostly up to 28.7 µM
Outline: as §1

[3] = tested on: CP252; conditions: P. falciparum in erythrocytes, SYBR Green DNA, 72 h; series mostly up to 28.7 µM
Outline: as §1

[4] = tested on: CP260; conditions: P. falciparum in erythrocytes, SYBR Green DNA, 72 h; series mostly up to 28.7 µM
Outline: as §1

[5] = tested on: CP262; conditions: P. falciparum in erythrocytes, SYBR Green DNA, 72 h; series mostly up to 28.7 µM
Outline: as §1

[6] = tested on: CP265; conditions: P. falciparum in erythrocytes, SYBR Green DNA, 72 h; series mostly up to 28.7 µM
Outline: as §1

[7] = tested on: CP266; conditions: P. falciparum in erythrocytes, SYBR Green DNA, 72 h; series mostly up to 28.7 µM
Outline: as §1

[8] = tested on: CP268; conditions: P. falciparum in erythrocytes, SYBR Green DNA, 72 h; series mostly up to 28.7 µM
Outline: as §1

[9] = tested on: CP269; conditions: P. falciparum in erythrocytes, SYBR Green DNA, 72 h; series mostly up to 28.7 µM
Outline: as §1

[10] = tested on: CP256; conditions: P. falciparum in erythrocytes, SYBR Green DNA, 72 h
Outline: as §1
Potency is read from the fitted curve at half-maximal effect.

SMILES | Potency [1] | Potency [2] | Potency [3] | Potency [4] | outcome [5] | Potency [6] | Potency [7] | Potency [8] | Potency [9] | Potency [10]
CCCOc1ccc2nc(NC(=O)OC)sc2c1 | inactive | inactive | inactive | inactive | inactive | inactive | inactive | inactive | inactive | 
COC1C(OC(=O)/C=C/C=C/C=C/C=C/C(=O)O)CCC2(CO2)C1C1(C)OC1CC=C(C)C (stereo not given) |  |  |  |  |  |  |  | 3380 nM (active) |  | 70.8 nM (active)
C=CCNC1=C2C[C@@H](C)C[C@H](OC)[C@H](O)[C@@H](C)/C=C(\C)[C@H](OC(N)=O)[C@@H](OC)/C=C\C=C(/C)C(=O)NC(=CC1=O)C2=O | 2240 nM (active) | 2240 nM (active) | 1780 nM (active) | 2240 nM (active) |  | 2000 nM (active) | 10700 nM (active) | 5360 nM (active) | 1690 nM (active) | 2240 nM (active)
